In the library only some 10% were active in any assay of this set; here they are far more common.
HP1b binding inh: inhibitors of HP1-beta chromodomain binding to methylated histone tails; P83916; AlphaScreen HP1-beta / biotin-H3K9me3 peptide binding; Potency, µM (titrated, usually from 114 µM), without a hit: at the top dose activity change, negative = inhibition, usual class: inhibitors; 390,000 tested, 0.56% active; note: potency is the fitted concentration of half-maximal effect; nearly all actives have a fitted effect of over 70% in size
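HP1-beta protein (50 nM final) preincubated 30 min at room temperature with biotinylated H3(1-18)K9me3 peptide (50 nM) in PBS pH 7.4, 0.01% Tween-20, then compound added for 30 min. AlphaScreen streptavidin donor/nickel chelate acceptor beads (10 ug/mL final), 30 min dark, luminescence read.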
CtBP-E1A inh: blocks the CtBP interaction with E1A. AID 651724. AlphaScreen GST-E1A/His-CtBP binding, 1536-well; stronger effect = lower value. activity change, % (no concentration beside the values). 340,000 tested, 0.49% active; in the data active = activity change below about -65%; inconclusive = mostly about -30% to -63%; note: % is set by controls: 0 for no effect and ±100 for the full control effect
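In 5 uL wells, 23 nL compound meets equimolar GST-E1A and His-CtBP (5X stock 125 nM each) for 2 h, 37 °C. Beads (5X, 50 ug/mL) then 1 h, 37 °C, dark.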
Six1-Eya2 inh: Six1/Eya2 interaction inhibition; Q15475+O00167; AlphaScreen GST-Six1/His-Eya2 binding, biochemical; stronger effect = lower value; activity change, % (test concentration not listed); 360,000 tested, 0.56% active; AID 651725; in the data active = activity change below about -65%; inconclusive = mostly about -30% to -63%; note: % is set by controls: 0 for no effect and ±100 for the full control effect
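Homogeneous AlphaScreen proximity assay pairing GST-Six1 with His-tagged Eya2 (added as 5X mix: 250 nM and 500 nM) in 50 mM Tris pH 8.0, 300 mM NaCl, 1 mM TCEP. Glutathione donor and nickel acceptor beads; 1 h, 37 °C, dark.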
BAZ2B inh: inhibitors of human BAZ2B bromodomain; Q9UIF8; Potency, µM (doses to about 114 µM), inactives show at the highest dose activity change, negative = inhibition, hits mostly inhibitors; AlphaScreen BAZ2B-H3K14Ac peptide displacement; 360,000 tested, 4.4% active; note: potency is the fitted concentration of half-maximal effect; % is set by controls: 0 for no effect and ±100 for the full control effect; nearly all actives have a fitted effect of over 60% in size
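BAZ2B 50 nM plus b-H3(5-23)K14Ac 50 nM, PBS pH 7.4/0.01% Tween-20, 30 min RT; compound added (max 110 uM), 30 min RT; streptavidin donor/Ni-chelate acceptor beads 10 ug/mL final, 20 min dark; AlphaScreen read.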
JMJD2A Tudor inh: inhibitors of human JMJD2A Tudor domain; O75164; AlphaScreen JMJD2A-Tudor / H3K4me3 peptide binding; Potency, µM (titrated, usually from 114 µM), inactives show top-dose activity change, negative = inhibition, most hits filed as inhibitors; 390,000 tested, 4.4% active; AID 504339; note: potency is the fitted concentration of half-maximal effect; % is set by controls: 0 for no effect and ±100 for the full control effect; nearly all actives have a fitted effect of over 50% in size
Target sequence (O75164 whole entry, looked up, the tested form may be a part): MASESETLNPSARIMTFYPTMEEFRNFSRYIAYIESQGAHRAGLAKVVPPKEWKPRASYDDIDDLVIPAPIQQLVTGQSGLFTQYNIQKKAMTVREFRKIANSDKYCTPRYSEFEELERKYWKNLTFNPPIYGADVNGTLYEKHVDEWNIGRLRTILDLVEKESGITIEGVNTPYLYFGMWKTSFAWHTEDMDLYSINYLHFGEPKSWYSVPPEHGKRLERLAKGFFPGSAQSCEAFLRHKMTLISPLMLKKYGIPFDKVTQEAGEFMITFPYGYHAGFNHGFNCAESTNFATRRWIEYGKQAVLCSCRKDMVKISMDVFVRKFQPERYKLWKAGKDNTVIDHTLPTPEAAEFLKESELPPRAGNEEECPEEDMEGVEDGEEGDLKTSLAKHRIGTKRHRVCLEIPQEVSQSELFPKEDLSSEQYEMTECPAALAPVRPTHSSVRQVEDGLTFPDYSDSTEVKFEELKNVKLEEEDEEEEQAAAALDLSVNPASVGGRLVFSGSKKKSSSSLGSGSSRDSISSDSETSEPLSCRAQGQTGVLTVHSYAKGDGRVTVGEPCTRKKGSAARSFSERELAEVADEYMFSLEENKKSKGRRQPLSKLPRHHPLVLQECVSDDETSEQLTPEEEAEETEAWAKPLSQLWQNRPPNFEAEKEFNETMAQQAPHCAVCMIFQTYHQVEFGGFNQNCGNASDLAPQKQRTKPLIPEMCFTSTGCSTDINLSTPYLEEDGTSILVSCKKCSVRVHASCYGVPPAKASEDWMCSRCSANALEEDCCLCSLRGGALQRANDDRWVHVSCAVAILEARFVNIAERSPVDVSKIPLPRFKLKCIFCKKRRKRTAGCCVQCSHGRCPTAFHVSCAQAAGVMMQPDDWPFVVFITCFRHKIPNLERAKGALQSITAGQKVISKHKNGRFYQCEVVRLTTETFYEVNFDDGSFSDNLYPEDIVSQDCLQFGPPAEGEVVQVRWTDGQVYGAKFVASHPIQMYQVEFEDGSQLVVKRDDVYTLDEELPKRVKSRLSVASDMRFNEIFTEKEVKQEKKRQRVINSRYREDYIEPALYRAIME
G9a inh: inhibitors of human histone lysine methyltransferase G9a | Q96KQ7 | G9a H3K9 monomethylation, AlphaScreen, 2 h | Potency, µM (series often up to 102 µM), inactives show at the top dose activity, negative = inhibition, most hits filed as inhibitors | 350,000 tested, 8.8% active; note: potency is the fitted concentration of half-maximal effect; % is set by controls: 0 for no effect and ±100 for the full control effect; nearly all actives have a fitted effect of over 75% in size
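Chemiluminescent proximity detection of H3K9 monomethylation, read after 10 min bead incubation in the dark. Reaction: 20 nM G9a, 500 nM biotin-H3K9 peptide, 20 uM SAM cofactor, 2 h, room temperature, following 15 min enzyme-compound preincubation.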
* marks the source's active call; other numbers are inactive results; ? = inconclusive; . = no result shown; [ ] = remark or other dose. Unless noted, calls come from the whole dose curve; as a rule, active = well fitted inhibition curve with a large enough effect; inconclusive = small, poorly fitted or top-dose-only effect; inactive = no such curve, though single readings can be large or run the other way.

SMILES | HP1b binding inh | CtBP-E1A inh | Six1-Eya2 inh | BAZ2B inh | JMJD2A Tudor inh | G9a inh
CCn1c2ccc(C)cc2c2nnc(SCCN3CCOCC3)nc21 | 21% | ? | ? | -9% | -11% | 45µM*
CCN(CC)CCNC(=O)CCc1nnc2ccc(N3CCC(C)CC3)nn12 | 47% | . | 1 | -11% | 4% | 1%
CCc1ccc(CNCc2c(C(=O)O)n(Cc3cccc(F)c3)c3cc(OC)ccc23)cc1 | 31% | . | . | -22% | -3% | 2%[59 µM]
O=C(CNCc1ccco1)Nc1ccc(Oc2ccccc2)cc1 | 7% | . | -7 | 50µM* | 18µM* | 14µM*
CN1CCN(C(=O)CSc2nc(-c3cccs3)cc(-c3cccs3)c2C#N)CC1 | 20% | 19 | 22 | 3% | -14% | 40µM*
CCOC(=O)c1c(/N=C/c2ccc(O)cc2O)sc2c1CCC2 | . | . | . | ? | . | -10%[59 µM]
CCCOc1ccccc1Cn1c(=O)sc2ccccc21 | 153% | . | . | 244% | 168% | 261%[59 µM]
O=C(c1cc(C2CC2)nn1-c1ccccc1)N1CCN(Cc2c(F)cccc2Cl)CC1 | -1% | . | -24 | -32% | -34% | 12%[2.33 µM]
Cc1ccc2ccc(C(Nc3ccccc3)c3ccccc3)c(O)c2n1 (centres undefined) | . | -23 | -18 | . | . | .
COc1ccccc1/C=C\C(=O)NCC(=O)N/N=C(/C)c1cccc([N+](=O)[O-])c1 | 53% | -6 | -20 | 4% | -7% | 79µM*
Cc1ccc(-c2ccc(=O)n(CC(=O)Nc3ccc(F)c(Cl)c3)n2)cc1C | 38% | . | . | -7% | -7% | 7%[59 µM]
Cc1ccc(C(=O)Nc2ncc3c(n2)CC(c2ccco2)CC3=O)cc1 (centres undefined) | 21% | -7 | 0 | -5% | -9% | ?
CC(C)C(=O)NC1CC(=O)N(c2ccc3c(c2)OCCO3)C1 (centres undefined) | 59% | . | . | 3% | -12% | -12%[59 µM]
Cc1nn(C(C)(C)C)c(OC(=O)C(C)(C)C)c1Sc1ccccc1 | 70% | . | . | 79% | 26% | 66%[59 µM]
O=C(Cc1cccs1)NCc1cccc(Cl)c1 | 48% | 3 | 2 | 6% | 89µM* | 26%
COc1ccc(S(=O)(=O)NC(Cc2cnc[nH]2)C(=O)O)cc1 (centres undefined) | 5% | -8 | 8 | -2% | 13µM* | ?
CCCCNc1nc2c(-c3cccc(C)c3)nnn2c2ccccc12 | 49% | . | . | 1% | -13% | 0%[59 µM]
CCN(CC)CCN1C(=O)C(O)=C(C(=O)c2cccs2)C1c1ccccn1 (centres undefined) | 21% | -3 | 0 | 50µM* | ? | 32µM*
Cc1[nH]c2c(Cl)cccc2c1CCNC(=O)C1CCCCC1C(=O)OCC(F)(F)F (centres undefined) | 2% | -18 | 0 | -33% | -26% | 71µM*
CCCCNC(=O)C(NC(=O)c1cnc(C)cn1)C(=O)c1ccccc1 (centres undefined) | . | -9 | 14 | . | . | .
Cc1ccc(S(=O)(=O)NCc2cccc([N+](=O)[O-])c2)cc1 | . | 3 | -9 | . | . | .
COC(=O)/C(C#N)=C/c1ccc(OC(=O)c2ccccn2)cc1 | 44% | ? | ? | 7.1µM* | 8.9µM* | 7.9µM*
CCN(CCCNC(=O)CCNC(=O)Cn1cnc2ccccc2c1=O)c1cccc(C)c1 | 18% | 1 | -2 | -34% | -9% | ?
Cc1ccc(OC(=O)COc2ccccc2C)c(-n2nc3ccccc3n2)c1 | 121% | 28 | 19 | 43% | 62% | 3%[59 µM]
O=C(/C=C/c1cccc(Oc2ccccc2)c1)N1CCOCC1 | 22% | . | 16 | -4% | -14% | -19%
CCN(C(=S)NC(=O)C1CC1)c1ccccc1 | 12% | 1 | -7 | -22% | -13% | 35µM*
CCOC(=O)c1ccc(N=C2C(=S)N(c3ccc(C(=O)OCC)cc3)C(=N)N2/N=C/c2ccccc2)cc1 | -41% | ? | ? | -3% | ? | 4µM*
Cc1ccc(Sc2ccc(CN3CCCC3)cc2[N+](=O)[O-])cc1 | ? | -28 | ? | ? | 45µM* | ?
Clc1ccc(CN(CCCNc2ncnc(NCCCc3cnc[nH]3)n2)c2ccc(Br)cn2)cc1Cl | . | . | . | . | 35µM* | .

High-throughput results deposited in PubChem BioAssay by National Center for Advancing Translational Sciences (NCATS).
